Screening data (PubChem)
An excerpt weighted towards active compounds, which were near 2.4% of everything screened.
eIF4E-4G inh: eIF4E–eIF4G protein interaction inhibitors, primary screen, biochemical, uHTS, TR-FRET, eIF4GI fragment; Eukaryotic translation initiation factor 4E (Mus musculus) + Eukaryotic translation …; TR-FRET eIF4E-eIF4GI(517-606) binding, 2 h; inhibition, % at 21.7 µM; hit rate 0.37% among 220,000; AID 782, 2007;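 active = inhibition above about 30%, limit read from the data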
Target sequence (P63073 whole entry, looked up, the tested form may be a part): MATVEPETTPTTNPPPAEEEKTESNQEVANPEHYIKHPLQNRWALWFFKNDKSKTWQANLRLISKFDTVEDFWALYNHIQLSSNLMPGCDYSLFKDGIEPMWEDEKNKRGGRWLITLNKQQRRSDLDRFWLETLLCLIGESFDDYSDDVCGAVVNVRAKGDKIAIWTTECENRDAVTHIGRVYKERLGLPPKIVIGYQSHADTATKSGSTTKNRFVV
Target sequence (Q04637 whole entry, looked up, the tested form may be a part): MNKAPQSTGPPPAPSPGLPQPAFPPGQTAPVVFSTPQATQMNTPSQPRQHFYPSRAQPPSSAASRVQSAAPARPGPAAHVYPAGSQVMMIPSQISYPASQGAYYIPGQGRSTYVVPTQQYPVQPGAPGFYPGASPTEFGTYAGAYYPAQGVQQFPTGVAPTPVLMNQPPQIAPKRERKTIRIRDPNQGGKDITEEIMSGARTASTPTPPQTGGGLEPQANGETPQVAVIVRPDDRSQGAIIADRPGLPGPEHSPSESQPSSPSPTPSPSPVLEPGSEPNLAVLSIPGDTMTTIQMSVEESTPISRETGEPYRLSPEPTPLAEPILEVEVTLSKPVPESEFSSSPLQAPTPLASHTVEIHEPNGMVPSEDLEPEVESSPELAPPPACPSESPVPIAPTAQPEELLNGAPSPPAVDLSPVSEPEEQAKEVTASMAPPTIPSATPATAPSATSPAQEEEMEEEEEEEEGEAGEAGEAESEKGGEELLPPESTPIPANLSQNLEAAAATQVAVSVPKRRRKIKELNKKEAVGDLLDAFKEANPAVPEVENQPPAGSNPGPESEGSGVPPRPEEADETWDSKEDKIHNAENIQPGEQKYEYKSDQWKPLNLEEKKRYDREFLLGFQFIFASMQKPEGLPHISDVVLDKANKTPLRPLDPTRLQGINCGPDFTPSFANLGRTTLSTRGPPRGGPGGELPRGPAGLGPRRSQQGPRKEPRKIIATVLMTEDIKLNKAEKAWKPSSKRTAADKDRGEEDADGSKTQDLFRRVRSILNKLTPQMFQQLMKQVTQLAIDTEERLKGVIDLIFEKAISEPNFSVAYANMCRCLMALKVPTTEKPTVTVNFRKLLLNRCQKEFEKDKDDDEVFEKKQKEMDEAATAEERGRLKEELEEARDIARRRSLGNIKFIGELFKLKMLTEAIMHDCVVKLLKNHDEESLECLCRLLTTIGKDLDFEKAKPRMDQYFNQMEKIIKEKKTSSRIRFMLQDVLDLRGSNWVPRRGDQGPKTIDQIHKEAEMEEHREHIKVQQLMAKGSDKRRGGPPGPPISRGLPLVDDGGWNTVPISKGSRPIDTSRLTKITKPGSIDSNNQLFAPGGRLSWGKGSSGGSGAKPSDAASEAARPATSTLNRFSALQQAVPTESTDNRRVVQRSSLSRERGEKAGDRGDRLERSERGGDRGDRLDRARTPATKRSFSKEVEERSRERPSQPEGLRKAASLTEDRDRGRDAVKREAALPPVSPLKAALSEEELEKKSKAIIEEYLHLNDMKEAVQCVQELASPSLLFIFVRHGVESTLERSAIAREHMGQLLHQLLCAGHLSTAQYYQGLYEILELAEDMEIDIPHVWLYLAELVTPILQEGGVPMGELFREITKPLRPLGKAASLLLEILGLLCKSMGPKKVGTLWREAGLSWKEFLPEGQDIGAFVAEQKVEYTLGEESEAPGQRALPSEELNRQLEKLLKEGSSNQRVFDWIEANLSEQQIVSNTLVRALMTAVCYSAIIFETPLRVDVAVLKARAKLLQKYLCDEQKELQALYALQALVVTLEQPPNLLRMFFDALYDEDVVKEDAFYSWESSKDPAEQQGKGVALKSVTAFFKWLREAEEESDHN
eIF4H inh: human eIF4H binding inhibitors, primary screen, translation initiation inhibitor project, biochemical, uHTS, fluorescence polarization. inhibition, % at 35 µM. Eukaryotic translation initiation factor 4H (Homo sapiens), Q15056. eIF4H fluorescence polarization binding assay. hit rate 0.94% among 290,000;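 also: calls also rest on retests at 20 µM and on dose response follow-up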
PfM18AAP inh: PfM18AAP inhibitors, malaria aminopeptidase, primary screen, biochemical, QFRET, recombinant enzyme; AID 1822, 2009; inhibition, % at 7.35 µM; H-Glu-NHMec fluorogenic cleavage; M18 aspartyl aminopeptidase (Plasmodium falciparum 3D7); hit rate 1.2% among 290,000;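 active = inhibition above the campaign mean inhibition over all tested compounds plus 3 SD, cut at about 28% in these data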
PABP1 MLLE inh: inhibitors of PABP1 MLLE–PAM2 peptide binding, primary screen, biochemical, fluorescence polarization, FITC-PAM2, GST-MLLE; inhibition, % at 20 µM; hit rate 0.36% among 360,000; in the data active = inhibition above about 35%, passing the limit was not always enough
PERK inhibitor: block of dimerizer-induced PERK translation repression, primary screen, PERK inhibitor project, CHO PERK-DD cells, SEAP luminescence, HTS | Eukaryotic translation initiation factor 2-alpha kinase 3 (Homo sapiens), Q9NZJ5 | CHO PERK-DD fusion, SEAP luminescence translation reporter | inhibition, % at 5.6 µM | hit rate 0.17% among 220,000;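 active = inhibition above the mean inhibition of all tested compounds plus 3 SD, set separately per screening campaign, cut at about 2.9% in these data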;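 also: PERK kinase domain activated by AP20187 dimerizer at 100 nM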
PABP polyA inh: PABP poly(A) RNA binding inhibitors, primary screen, biochemical, fluorescence polarization, uHTS; inhibition, % at 35 µM; Polyadenylate-binding protein 1 (Homo sapiens), P11940; AID 2014, 2009; hit rate 1% among 290,000;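 also: calls also rest on retests at 20 µM and on dose response follow-up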
A number is an active result; 0 = inactive; ? = inconclusive; - = no result given; + = active, no number; [ ] = another dose, or the depositor's remark. Unless noted, no rule for the calls is given here.

SMILES	eIF4E-4G inh	eIF4H inh	PfM18AAP inh	PABP1 MLLE inh	PERK inhibitor	PABP polyA inh
CC(C)N(C(=O)Nc1ccc2nsnc2c1)C(C)C	0	101	0	-	0	83
Cc1cc(C)c(C)c(S(=O)(=O)Nc2ccccc2C(=O)NCCCN2CCOCC2)c1C	0	0	0	0	0	0
CCOC(=O)C1=C(c2ccccc2)NC(N)=NC1c1ccc(OCc2ccc(Cl)cc2)c(OC)c1 (centres undefined)	37	0	0	0	0	0
CCOC(=O)c1ccc(-c2ccc(-c3cc(=O)oc4cc(OC)c(OC)c(OC)c34)cc2)cc1	-	-	-	0	-	-
COc1cc(/C=C2\CCC/C(=C\c3ccc(O)c(OC)c3)C2=O)ccc1O	-	0	0	0	-	0
CCn1c(SCC(=O)Nc2ccc(Cl)cc2)nc2nc3c(cc2c1=O)CCCC3	0	0	0	0	0	0
Cc1ccc(C2CC2C(=O)NNC(=S)Nc2ccc(Cl)cc2)cc1 (centres undefined)	0	0	0	44.1	0	0
CCc1ccccc1N1CSC2=C(C#N)C(c3cc(OC)c(OC)cc3OC)CC(=O)N2C1 (centres undefined)	0	0	37.3	0	0	0
CC(=O)c1ccc2c(c1)Nc1ccccc1S2	0	67	0	0	0	77
Cc1ccc(O)c(NC2=C(Cl)C(=O)N(Cc3ccccc3)C2=O)c1	31	0	0	0	0	0
CC(=O)Nc1ccc(-c2csc(NNC(=O)c3ccc(C)cc3)n2)cc1	0	0	0	0	0	0
CCCCC(=O)Nc1c(C)cc(C)cc1Cl	0	0	0	0	0	0
Cc1onc(-c2c(F)cccc2Cl)c1C(=O)NC(=S)NC1CCSC1=O (centres undefined)	0	0	0	44	0	0
C=CCc1cccc(/C=N/NC(=O)c2ccccc2OC)c1O	0	0	30	0	0	0
CCN(CC(=O)Nc1ccc(C)c(S(=O)(=O)N2CCOCC2)c1)Cc1ccccc1	-	-	-	0	-	-
N=C1/C(=C/c2ccc(Br)o2)C(=O)N=C2SC(CC(=O)N3CCCC3)=NN12	-	-	0	0	-	-
CCOC(=O)Cc1cc(OC)c(OC)cc1Cc1cc(OC)c(OC)cc1CC(=O)OCC	0	0	0	0	0	0
O=C(OCC1CC(c2ccccn2)=NO1)c1ccc(Br)cc1 (centres undefined)	42	0	0	0	0	0
O=C(NCc1ccc(Cl)cc1)c1ccc(CNc2c(N3CCOCC3)c(=O)c2=O)cc1	0	0	0	0	0	0
O=[N+]([O-])c1cc([N+](=O)[O-])c(Oc2cc(F)ccc2F)cc1NN1CCCCC1	-	0	0	0	-	0
COCCNC(=O)c1ccc(-n2c(SCc3ccncc3)nc3ccccc3c2=O)cc1	0	+	0	0	0	71
Nc1c(C(=O)Nc2ccc(F)cc2)sc2nc(-c3ccco3)ccc12	0	99	0	0	0	91
CN(C)c1ncc(C2=C(Cl)C(=O)C(N3CCCC3)=C(Cl)C2=O)s1	53[fluorescence artefact?]	-	0	41	0	-
COc1ccc(Nc2nc3ccccc3nc2C)cc1	0	61	0	0	0	62
O=C(O)CNC(=O)/C(=C/c1ccco1)NC(=O)/C=C/c1ccccc1	0	53	0	0	0	+
SMILES	eIF4E-4G inh	eIF4H inh	PfM18AAP inh	PABP1 MLLE inh	PERK inhibitor	PABP polyA inh
Cc1nnc(SCC(=O)NNC(=O)COc2ccc(Cl)cc2)n1C	-	0	0	0	-	0
COC(=O)C1(Cc2ccc(O)c(CC3OC3(C)C)c2)OC(=O)C(O)=C1c1ccc(O)cc1 (centres undefined)	96	0	-	0	-	0
CC1CCN(C(=S)c2ccc(O)cc2)CC1	0	0	0	37	0	0
CC(NC(=O)c1ccccc1F)c1nnc(SCC(=O)NC2=NCCS2)n1C (centres undefined)	-	90	0	0	-	75
Cc1c(Cl)cccc1NC(=S)NNS(=O)(=O)c1ccc([N+](=O)[O-])cc1	-	0	0	0	-	0
Cc1ccccc1-c1nn(-c2ccc(F)cc2F)cc1CNC1CC1	0	54	0	0	0	+
COc1ccccc1/C=C/C(=O)c1c2c(c(C)[nH]c1=O)CCCC2	67	0	0	0	0	0
Cc1cccc(-c2nnc(SCC3CNC(=O)O3)n2-c2ccc(Cl)cc2)c1 (centres undefined)	45	0	0	0	0	0
CC(C)OC(=O)c1c(-c2ccc(C(C)C)cc2)csc1NC(=O)C1CCCO1 (centres undefined)	0	0	0	0	0	0
Nc1c(C(=O)O)sc2nc(-c3ccccc3)cc(-c3ccc(Cl)cc3)c12	0	0	0	0	0	0
CCc1nc2c(OCC(=O)C(C)(C)C)cccn2c1N(C)C(=O)C(C)C	-	-	-	0	-	-
Cc1ccc(CNC(=O)c2cn(C3CCCC3)c(=O)c3c2c2ccccc2n3C)o1	0	0	0	-	0	0
O=C(O)CCCN1C(=O)/C(=C/c2ccncc2)SC1=S	0	0	0	0	0	0
O=c1cc(CSc2nnc(-c3cccs3)n2Cc2ccccc2)nc2sc3ccccc3n12	0	0	0	0	0	0
Cc1oc(-c2ccc(F)cc2)cc1-c1nn2c(-c3ccoc3C)nnc2s1	-	80	-	0	-	63
C/C(=N/Nc1ccc(C(=O)O)cc1)c1ccc(O)c(O)c1O	0	0	52	0	0	0
CCCc1nc2c(C)cc(Br)cn2c1Cc1ccsc1	-	-	-	43	-	-
CC1CCN(c2nc3c(N)ncnc3n2[C@@H]2O[C@H](CO)[C@@H](O)[C@H]2O)CC1	-	0	0	0	-	0
O=C1CCN(N=Nc2cccc(Cl)c2)N1	0	0	31	-	0	0
CCOc1ccc(C(=O)CC(Sc2ccc(C)cc2)C(=O)O)cc1 (centres undefined)	0	0	0	0	0	0
O=C(CC(Sc1ccc(Br)cc1)C(=O)O)c1ccc(F)cc1 (centres undefined)	-	0	0	39	-	0
Cc1cc(C)cc(NC(=O)c2ccc(N3C(=O)C4CCCCC4C3=O)cc2)c1 (centres undefined)	-	0	0	0	-	0
CCCCCCC/C=N/Nc1nnc(Cc2ccccc2)c(=O)[nH]1	-	0	28	0	-	0
O=C(NCc1nc(-c2ccc(Cl)cc2)no1)c1ccc2c(c1)OCO2	-	0	0	0	-	0
CC(=O)Nc1cc(N2C(=O)CCC2=O)ccc1Cl	0	0	0	0	0	0
O=C1c2ccccc2-c2n[nH]c3cccc1c23	-	-	-	73	-	-
CCCCCC(=O)NC(NC(=S)Nc1ccc(S(N)(=O)=O)cc1)C(Cl)(Cl)Cl (centres undefined)	0	61	0	0	0	35
Oc1cc(NCCc2cccnc2)cc2cccnc12	-	-	-	50	-	-
COc1ccc(CN(Cc2ccc(C(=O)O)cc2)C(=S)Nc2ccc(C)cc2)cc1OC	0	0	0	0	0	0
